From PubChem BioAssay
This is a sample that favours compounds with a hit; in the whole collection about 2.9% have one here.
DAGLB inh: diacylglycerol lipase beta (human) inhibition; Q8NCG7; HEK293T DAGLB membrane lysate, EnzChek fluorogenic substrate; inhibition, % at 5.17 µM; hit rate 0.059% among 340,000; AID 504411; in the data active means inhibition above about 34%;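 further: 0% = enzyme with vehicle and 100% = wells lacking enzyme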
Myeloid diff 2: compounds promoting myeloid differentiation; calls only at 10 µM; AID 624256; hit rate 1% among 360,000; ER-HoxA9 myeloid progenitors, lysozyme-GFP differentiation, flow cytometry;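 active means normalized GFP-positive differentiation at or above the plate's own cutoff, the solvent-only control mean plus 3 SD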;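 further: cells exposed to compound for four days before flow analysis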
ABHD5-PLIN5 inh: blocks binding of human ABHD5 to perilipin-5; Q00G26+Q8WTS1; Split G. princeps luciferase complementation, luminescence, 4 h; inhibition, % at 4 µM; hit rate 0.78% among 360,000;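 active means inhibition above the mean inhibition across every tested compound plus 3 SD, cut at about 22% in these data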;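 further: 0% = DMSO only wells and the 100% control is not disclosed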
H9c2 protect: myocardial damage modulation in H9c2 cells; hit rate 0.63% among 360,000; H9c2 cardiomyocytes, H2O2 injury protection, ATPLite, 2 h; protection from H2O2 cell death, % at 20 µM;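 active means compounds giving at least 50% protection of heart cells from peroxide-induced death in the single-dose screen, raw or plate-pattern-corrected value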;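 further: 0% = DMSO wells with peroxide and 100% = DMSO wells without peroxide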
Rtt109 HAT inh: blocks Candida albicans Rtt109/Vps75 acetyltransferase activity; Q5AAJ8; purified Rtt109/Vps75, ThioGlo CoA-SH fluorescence, 4 h; inhibition, % at 34.9 µM; hit rate 0.16% among 330,000;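 active means inhibition of at least 50% in every replicate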
HGIII-sPLA2 inh: Blocks human group III sPLA2 activity; hit rate 0.56% among 370,000; inhibition, % at 12.2 µM; AID 743126; QFRET BODIPY PC-A2 liposome hydrolysis, fluorescence;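 active means inhibition above mean plus 3 SD of compounds lying within the high and low control bounds, cut at about 19% in these data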;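 further: 0% = median of test compound wells and 100% = no enzyme DMSO wells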
Target sequence (Q9NZ20 whole entry, looked up): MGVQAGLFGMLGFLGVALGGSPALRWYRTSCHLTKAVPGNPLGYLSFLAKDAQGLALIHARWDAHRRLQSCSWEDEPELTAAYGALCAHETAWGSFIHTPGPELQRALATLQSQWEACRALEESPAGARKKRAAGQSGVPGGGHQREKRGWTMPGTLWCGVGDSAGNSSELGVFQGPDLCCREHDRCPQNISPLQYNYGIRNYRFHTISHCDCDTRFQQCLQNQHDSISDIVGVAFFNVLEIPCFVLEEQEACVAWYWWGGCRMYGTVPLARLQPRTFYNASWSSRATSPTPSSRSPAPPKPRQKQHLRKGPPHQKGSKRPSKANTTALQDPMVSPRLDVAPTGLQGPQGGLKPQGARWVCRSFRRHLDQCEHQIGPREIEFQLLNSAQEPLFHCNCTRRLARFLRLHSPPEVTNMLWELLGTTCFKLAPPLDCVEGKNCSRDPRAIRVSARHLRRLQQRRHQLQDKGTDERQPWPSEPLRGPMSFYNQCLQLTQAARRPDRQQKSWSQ
sPLA2 confirm: human GIII-sPLA2 inhibition, confirmation. recombinant hGIII-sPLA2, BODIPY PC-A2 QFRET fluorescence. inhibition, % at 12.2 µM. hit rate 34% among 2,000. shares compounds with HGIII-sPLA2 inh;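 active means mean inhibition across triplicates above the hit cutoff set in the earlier primary screen, cut at about 19% in these data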;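 further: 0% = enzyme with DMSO and 100% = DMSO wells lacking enzyme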
535nm interf: optically interferes with 535nm fluorescence in sPLA2 counter-screen. shares compounds with HGIII-sPLA2 inh. BODIPY FL product fluorescence interference, QFRET. inhibition, % at 12.2 µM. hit rate 8.5% among 2,000;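 active means average inhibition above the solvent-only control mean plus 3 SD, cut at about 6% in these data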;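 further: 0% = DMSO with substrate plus product and 100% = DMSO with substrate alone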
BODIPY interf DR: counter-screen for HGIII-sPLA2 inhibitors: 535nm fluorescence interference, dose response. 240 tested, under 10 active. AID 743455. IC50, µM. BODIPY FL product fluorescence interference, cell-free. shares compounds with HGIII-sPLA2 inh;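 active means IC50 at or below 10 µM; inactive means IC50 above 10 µM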
Numbers without * were called inactive; i = inactive; ? = inconclusive; nt = no result given; + = active, no number; ! = not confirmed by another sample.

SMILES | DAGLB inh | Myeloid diff 2 | ABHD5-PLIN5 inh | H9c2 protect | Rtt109 HAT inh | HGIII-sPLA2 inh | sPLA2 confirm | 535nm interf | others
COc1ccccc1N1CCN(/N=C/c2ccc(C(=O)O)cc2)CC1 | 2 | i | -8 | 2 | 1 | 1 | nt | nt
COc1ccc(C(=O)NC(=S)NNC(=O)c2cccc(C)c2)cc1 | nt | nt | nt | nt | nt | 27* | 38* | -7 | BODIPY interf DR=>122
CCNc1nc(NC(C)C)nc(OCCOC(=O)Nc2ccccc2)n1 | 1 | i | -10 | 2 | 3 | -4 | nt | nt
S=c1[nH]nc(-c2cccs2)n1Cc1ccccc1 | 0 | i | -7 | 4 | -6 | 20* | 21* | 3
O=C1CN(C(=O)c2cc([N+](=O)[O-])ccc2Cl)C(c2ccccc2)c2cc(F)ccc2N1 (stereo unspecified) | 1 | i | 15 | 6 | 17 | 31* | 6 | -7
COc1cccc(CNC(=O)CCCc2c[nH]c3ccccc23)c1 | -1 | i | -2 | -3 | -3 | -33 | nt | nt
O=C1c2cccc(NCCCNCCO)c2C(=O)c2cccc(NCCCNCCO)c21 | 6 | i | 11 | -14 | 2 | 27* | 25* | -30
O=C(Nc1nc(-c2ccc(S(=O)(=O)N3CCOCC3)cc2)cs1)c1ccccc1 | -3 | i | 3 | -1 | 7 | -11 | nt | nt
Cc1cc(C)nc(SCc2cc(=O)c(OC(=O)c3ccc(Cl)c([N+](=O)[O-])c3)co2)n1 | -5 | i | -5 | 9 | -3 | 22* | -17 | -11
Nc1ccc(Oc2cc(N)cc(Oc3ccccc3)c2)cc1 | 0 | i | 6 | -4 | 8 | 23* | 10 | -2
CC(NC(=S)NC1CCCCC1)C(c1cccs1)N1CCOCC1 (stereo unspecified) | -1 | i | 4 | 2 | -8 | 24* | 19 | -3
CCn1c(C)cc2c(c1=O)C(c1ccc3c(c1)OCO3)C(C#N)=C(N)O2 (stereo unspecified) | 1 | i | 2 | 3 | -1 | 1 | nt | nt
Cc1ccc(C2NC(=S)NC3=C2C(=O)CCC3)cc1 (stereo unspecified) | -2 | i | 0 | 11 | -3 | 8 | nt | nt
Cc1cccc(NNC(=S)Nc2c(C)cccc2C)c1 | -1 | nt | -16 | -9 | -1 | 19* | 29* | -4 | BODIPY interf DR=>122
NS(=O)(=O)c1ccc(NC(=O)COc2cccc3ccccc23)cc1 | -2 | i | 0 | -8 | -3 | -15 | nt | nt
CCn1c(-c2cc3c(C(F)(F)F)nn(C)c3s2)n[nH]c1=S | -3 | i | -10 | 0 | 4 | 20* | 34* | 1 | BODIPY interf DR=>122
C/C(=N\OCC(=O)Nc1nc2ccccc2s1)c1ccccc1 | -1 | i | -3 | 3 | -21 | 19* | 0 | -2
COC(=O)c1ccc(CNC(=O)CC[C@H]2O[C@@H](n3cc(C)c(=O)[nH]c3=O)C[C@@H]2O)cc1 | nt | i | 1 | 6 | nt | 7 | nt | nt
COc1ccc(CN2CCN(c3ccccn3)CC2)c(OC)c1C | -5 | i | 6 | -1 | 6 | 19*! | -4 | -14
O=C(CSc1ccccc1)NNC(=O)c1ccccc1O | 1 | i | 0 | 11 | 2 | 20* | 9 | -3
Cc1nn(-c2ccccc2)c(C)c1C(=O)OCC(=O)N(C)C1CCS(=O)(=O)C1 (stereo unspecified) | -1 | i | 1 | -7 | nt | 20* | -1 | -8
O=C/C=C/c1c(-c2ccccc2)cc2oc3ccccc3cc1-2 | 5 | i | 2 | -7 | -7 | 13 | nt | nt
O=C1c2ccccc2C(=O)c2c1ccc1c(=O)n(-c3ccccc3)[nH]c21 | 0 | i | 9 | -6 | -5 | 26* | 20* | -2
COc1ccc([C@H]2N[C@]3(CCCN(Cc4ccc(Br)cc4)C3=O)[C@H]3C(=O)N(C)C(=O)[C@@H]23)cc1 | 0 | i | 4 | -2 | nt | 2 | nt | nt
CC(=O)N1CCN(S(=O)(=O)c2cccc(C(=O)N(Cc3ccccc3)c3ccc(C)cc3)c2)CC1 | 0 | i | 2 | -2 | 34 | -11 | nt | nt
SMILES | DAGLB inh | Myeloid diff 2 | ABHD5-PLIN5 inh | H9c2 protect | Rtt109 HAT inh | HGIII-sPLA2 inh | sPLA2 confirm | 535nm interf | others
O=S(=O)(c1cccc(C(F)(F)F)c1)N1CCN(C(=S)NC2CC2)CC1 | -4 | i | -1 | 1 | 0 | 22* | 17 | -4
CCOC(=O)c1ccc(NC(=S)Nc2cccc(N)n2)cc1 | 3 | i | 1 | 0 | 4 | 22* | 22* | -5
O=C(NC(=S)NNC(=O)c1cnccn1)c1ccc(F)cc1 | 0 | i | 1 | 29 | -28 | 4 | nt | nt
Cc1ccccc1NC(=O)c1c(C)cc(=O)oc1C | -4 | i | 3 | 1 | 7 | 23* | -2 | -6
c1ccc(-c2cn(-c3ccccc3)c3ncnc(N4CCCCC4)c23)cc1 | -8 | i | 2 | 5 | 0 | 7 | nt | nt
CCCCn1nc2cc(C(=O)N(CC)c3ccc(OC)cc3)ccc2c1OCC | 1 | i | -4 | 2 | 4 | -2 | nt | nt
O=C(Nc1ccc(N2CCCCCC2)cc1)c1ccc[nH]1 | 4 | i | 4 | -22 | -6 | 22* | 34* | -6 | BODIPY interf DR=>122
O=C(Nc1nc(-c2ccc3c(c2)OCCO3)cs1)c1ccco1 | -4 | i | 1 | -2 | 7 | 2 | nt | nt
CC1CCN(c2c([N+](=O)[O-])c(=O)oc3ccccc23)CC1 | 0 | i | -2 | 2 | -1 | 21* | 4 | -1
COC(=O)c1ccccc1NC(=O)N1CCN(Cc2ccco2)CC1 | -2 | i | 1 | 3 | 3 | 0 | nt | nt
CN(C)CCn1c2c(c(SCC(=O)Nc3cccc(C(F)(F)F)c3)nc1=O)CCCC2 | 2 | i | 15 | 10 | 2 | -4 | nt | nt
COc1ccc(C(C(=O)NC(C)(C)C)n2c(-c3ccc(=O)[nH]c3)nc3ccccc32)cc1 (stereo unspecified) | nt | i | 5 | nt | nt | 0 | nt | nt
Cc1cc(-c2cn3ccccc3n2)c(C)n1-c1ccccc1 | -2 | i | 6 | -25 | ? | 7 | nt | nt
O=C(NN=C1CCCCCC1)c1cc(-c2ccccc2)nc2ccccc12 | -3 | i | 2 | 16 | 5 | -1 | nt | nt
CC(C)Cn1c(N)c(C(=O)COC(=O)c2cccc(Cl)c2)c(=O)n(C)c1=O | -4 | i | 2 | -7 | 12 | -26 | nt | nt
O=C(Nc1ccc2c(c1)OCCO2)c1ccccc1F | -2 | i | 2 | -33 | 11 | -3 | nt | nt
CCN1C(=O)/C(=C\C=C2/C=CC=CN2CC)SC1=S | 9 | i | -15 | -5 | 24 | 25* | 27* | -2
